BAZ2B block – qHTS Assay for Inhibitors of BAZ2B. Potency, µM (series often up to 114 µM), usual class: inhibitors. Bromodomain adjacent to zinc finger domain protein 2B (Homo sapiens), Q9UIF8. AID 504333, 2011. hit rate 4.4% among 360,000. AlphaScreen BAZ2B-H3K14Ac peptide displacement; note: nearly all actives have a fitted effect of over 60% in size
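In this displacement format the biotinylated H3(5-23) peptide acetylated at Lys14 serves as ligand at 50 nM, with BAZ2B at 50 nM in PBS pH 7.4 containing 0.01% Tween-20. Donor and acceptor beads are 10 ug/mL final.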
HP1b chromo inh – HTS for Inhibitors of HP1-beta Chromodomain Interactions with Methylated Histone Tails | Chromobox protein homolog 1 (Homo sapiens), P83916 | AlphaScreen HP1-beta / biotin-H3K9me3 peptide binding | Potency, µM (series often up to 114 µM), most hits filed as inhibitors | hit rate 0.56% among 390,000 | AID 540317, 2011; note: nearly all actives have a fitted effect of over 70% in size
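AlphaScreen: HP1-beta (50 nM) preformed 30 min with biotin-H3(1-18)K9me3 peptide (50 nM) in PBS pH 7.4, 0.01% Tween-20. Compound added for 30 min at RT, then streptavidin donor/nickel chelate acceptor beads (10 ug/mL) for 30 min.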
Sfp inh – qHTS Assay for Inhibitors of Bacillus subtilis Sfp phosphopantetheinyl transferase (PPTase) | Biochemical Sfp PPTase activity, qHTS | 4'-phosphopantetheinyl transferase ffp (Bacillus subtilis), Q9F4F7 | Potency, µM, hits mostly inhibitors | hit rate 3.5% among 310,000;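 note: the enzyme is Sfp with the accession as filed and its product quenches rhodamine fluorescence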
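After 15 min at room temperature with compound, 15 nM Sfp received 5 uM rhodamine-CoA plus 12.5 uM BHQ-2-ybbR (50 mM Hepes pH 7.6, 10 mM MgCl2). Rate came from the fluorescence difference over 30 min, ex 525/em 598 nm.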
JMJD2A Tudor inh – qHTS Assay for Inhibitors of JMJD2A-Tudor Domain | Lysine-specific demethylase 4A (Homo sapiens), O75164 | AID 504339, 2011 | AlphaScreen JMJD2A-Tudor / H3K4me3 peptide binding | hit rate 4.4% among 390,000 | Potency, µM (titrated, usually from 114 µM), hits mostly inhibitors; note: nearly all actives have a fitted effect of over 50% in size
G9a inh – qHTS Assay for Inhibitors of Histone Lysine Methyltransferase G9a; hit rate 8.8% among 350,000; G9a H3K9 monomethylation, AlphaScreen, 2 h; Histone-lysine N-methyltransferase EHMT2 (Homo sapiens), Q96KQ7; AID 504332, 2011; Potency, µM (top dose mostly 102 µM), usual class: inhibitors; note: nearly all actives have a fitted effect of over 75% in size
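Signal arises when biotinylated H3K9 peptide, once monomethylated, bridges streptavidin donor and antibody-captured acceptor beads. Enzyme at 20 nM was preincubated 15 min with test compounds; peptide 500 nM and SAM 20 uM then reacted for 2 h.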
Of the large screens only hits and unclear results are named; the others gave an inactive call. Sampled rows, rich in hits. Any-hit rate of the full collection: about 12%. Calls come from the whole dose curve; as a rule, active = well fitted curve in the direction sought with a large enough effect; inconclusive = small, poorly fitted or top-dose-only effect, or another doubt; inactive = no such curve, though single readings can be large; an effect the other way counts as inactive or inconclusive.

O=C(/C=C/c1ccccc1)NC(N1CCOCC1)C(Cl)(Cl)Cl (centres undefined)	none (no result: G9a inh)
Fc1ccc(-n2c(Cn3nnc4ccccc43)n[nH]c2=S)cc1	BAZ2B block inconclusive, JMJD2A Tudor inh 17.8µM (no result: G9a inh)
COCC(=O)N(C)c1nnc(-c2cnc(C)cn2)s1	none
O=C(CSc1nnc(-c2ccco2)n1Cc1ccco1)NCc1ccccc1	none
COc1cc(/C=N/NS(=O)(=O)c2ccc(C)c([N+](=O)[O-])c2)cc([N+](=O)[O-])c1O	BAZ2B block 50µM, G9a inh 40µM
COCc1nnc(NC(=O)C2CC(=O)N(CCc3ccc(F)cc3)C2)s1 (centres undefined)	BAZ2B block inconclusive, Sfp inh inconclusive, G9a inh 40µM
CN(C)c1ccc(C(CNS(=O)(=O)c2ccccc2)N2CCc3ccccc32)cc1 (centres undefined)	BAZ2B block 22µM, HP1b chromo inh inconclusive, JMJD2A Tudor inh 13µM (no result: Sfp inh)
CC(=O)Nc1ccc(S(=O)(=O)N2CCN=C2C)cc1	none
NC(=O)c1ccc(NC(=O)COC(=O)c2cc([N+](=O)[O-])ccc2N2CCOCC2)cc1	G9a inh 12.6µM (no result: Sfp inh)
Clc1ccc(-n2nnnc2-c2ccccc2)cc1	G9a inh 45µM
C[n+]1cn(/N=C/c2ccccc2)c2ccccc21	JMJD2A Tudor inh inconclusive, G9a inh 1.58µM
CCCCOCC(O)CCc1n[nH]c(=S)n1-c1ccccc1 (centres undefined)	Sfp inh inconclusive, JMJD2A Tudor inh inconclusive (no result: G9a inh)
O=C(Nc1ccc(C(=O)O)cc1)/C(=C/c1cccc(Br)c1)NC(=O)c1ccco1	none
CCN(Cc1ccccc1)C(=O)Cn1c(=O)n(-c2ccc(Cl)cc2)c(=O)c2c(C)c(C(=O)N(C)C)sc21	JMJD2A Tudor inh 13µM (no result: Sfp inh)
CC(C)C(CCNC1CCN(C)CC1)c1ccc(Cl)cc1 (centres undefined)	JMJD2A Tudor inh 56µM, G9a inh inconclusive
O=C(CSc1nnc(-c2ccccc2)n1Cc1ccco1)Nc1ccc2c(c1)OCCO2	Sfp inh 45µM, G9a inh 40µM
Fc1ccc(-c2ccc(CNCCSc3nnnn3-c3ccccc3)o2)cc1	BAZ2B block 35µM, JMJD2A Tudor inh inconclusive, G9a inh 13µM (no result: Sfp inh)
O=C(NNC(=S)Nc1ccc(Cl)cc1)c1ccccc1	G9a inh 35µM
Cc1ccc(C(=O)Nc2nnc(-c3ccncc3)o2)cc1	BAZ2B block 56.2µM
O=C(c1ccccc1)c1cnc2ccc(Cl)cc2c1N1CCOCC1	BAZ2B block inconclusive, JMJD2A Tudor inh inconclusive, G9a inh 50µM
O=C(COc1ccccc1)Nc1ccccc1N1CCN(c2ccc(F)cc2)CC1	none
CCCS(=O)(=O)N1CCC(Cc2ccc(OC)cc2)(C(=O)OCC)CC1	none
COc1ccccc1NC(=S)NNC(=O)c1c(Cl)c(C)nn1C	G9a inh 25µM
NC(=O)SC/C(=N\S(=O)(=O)c1ccccc1)Nc1ccccc1	none
CN(C)C(CNC(=O)CCc1c[nH]c2ccccc12)c1ccccc1 (centres undefined)	none
Cc1ccc(C(=O)CSc2cc(C)nc(SCC(=O)c3ccccc3)n2)cc1	none
Cc1c(C)[n+](=O)c2c(n1[O-])C(Br)CCC2Br (centres undefined)	BAZ2B block 79µM, JMJD2A Tudor inh 79µM, G9a inh 1µM
CCOC(=O)C1CCCN(c2nc3c(S(=O)(=O)c4ccc(Br)cc4)nnn3c3ccsc23)C1 (centres undefined)	JMJD2A Tudor inh 89.1µM (no result: Sfp inh)
CC1CN(c2cc(=O)n(-c3ccccc3)c(=O)[nH]2)CC(C)O1 (centres undefined)	G9a inh 40µM
O=C(c1ccc2c(c1)[nH]c(=S)n1c3ccccc3nc21)N1CCN(c2cccc(Cl)c2)CC1	G9a inh inconclusive
Cn1ccnc1C(=O)c1cc(SCC(=O)NCc2ccccc2)nc2ccccc12	BAZ2B block inconclusive, Sfp inh 39.8µM, G9a inh inconclusive
Cc1ccc(NC(=O)CN2C(=O)S/C(=C/c3ccc(-c4cc(C(=O)O)ccc4C)o3)C2=O)cc1C	BAZ2B block 11µM, Sfp inh 56µM, JMJD2A Tudor inh 11µM, G9a inh 3.5µM
COc1cccc(C(=O)C2CCCN(C(=O)c3ccccc3Cl)C2)c1 (centres undefined)	none
Cc1ccc(C(=O)/C=C/c2cn(CC(O)CN3CCc4ccccc43)c3ccccc23)cc1 (centres undefined)	BAZ2B block inconclusive, JMJD2A Tudor inh 25µM, G9a inh 13µM (no result: Sfp inh)
CCN1CCCC1CNC(=O)C1CCN(C(=O)c2cc3sccc3n2Cc2ccc(F)cc2)CC1 (centres undefined)	G9a inh inconclusive
COCCNC(=S)NNc1ccccc1[N+](=O)[O-]	BAZ2B block 50µM, HP1b chromo inh inconclusive, Sfp inh 10µM, JMJD2A Tudor inh inconclusive, G9a inh inconclusive
O=C(CSC1=NCCN1)C1COc2ccccc2O1 (centres undefined)	G9a inh inconclusive
O=C1C(Cc2ccccc2)Nc2ncnc(N3CCOCC3)c2N1Cc1ccc(Cl)cc1 (centres undefined)	JMJD2A Tudor inh inconclusive, G9a inh 4.5µM (no result: Sfp inh)
CCNC(=O)CCSc1nnc(-c2ccc(O)cc2)o1	G9a inh 12.6µM (no result: Sfp inh)
CCC(CC)c1nnc(NC(=O)CCc2ccccc2)s1	none
CN(C)CCN(Cc1ccco1)S(=O)(=O)c1csc(C(N)=O)c1	none
COc1ccccc1C(=O)NC(=S)Nc1cccnc1Cl	HP1b chromo inh inconclusive, Sfp inh 45µM, G9a inh 10µM
Cc1ccc(-n2c(C(C)n3nc(C)c([N+](=O)[O-])c3C)n[nH]c2=S)cc1 (centres undefined)	JMJD2A Tudor inh 12.6µM, G9a inh 3.98µM
CC(C)(C)OC(=O)C[C@@H]1C/C=C\C[C@H](CC(=O)N[C@H](CO)Cc2ccccc2)C(=O)N[C@@H](Cc2ccccc2)COC1=O	none (no result: BAZ2B block, Sfp inh, G9a inh)
C/C(=N\Nc1ccc([N+](=O)[O-])cc1)c1ccc(O)cc1	JMJD2A Tudor inh inconclusive, G9a inh inconclusive (no result: BAZ2B block)
O=C(NCc1ccc(F)cc1)n1cc(P(=S)(c2ccccc2)c2ccccc2)c2ccccc21	none (no result: BAZ2B block, HP1b chromo inh, Sfp inh, G9a inh)
O=C(O)C1OC(C(=O)O)C(C(=O)O)C1C(=O)O (centres undefined)	JMJD2A Tudor inh 20µM (no result: BAZ2B block, Sfp inh, G9a inh)
Cc1c(CBr)[n+](=O)c2c(n1[O-])C(Br)CCC2Br (centres undefined)	BAZ2B block 28µM, Sfp inh 11µM, JMJD2A Tudor inh 20µM, G9a inh 7.9µM
O=C(O)c1sc2cc(C(F)(F)F)cnc2c1-c1cccs1	G9a inh inconclusive
CN(C(=O)c1ccc(OC2CCN(CCc3ccccc3)CC2)cc1)C1CCCCC1	none

Source: PubChem BioAssay
